GRIN3A LBD mod – modulators (binders) of human NR3A ligand-binding domain; NR3A LBD differential scanning fluorimetry, Tm shift; 0% = protein alone, 100% = glycine-bound protein; Tm shift relative to glycine control, % at 25 µM; hit rate 2.5% among 340,000; AID 1259313;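 active = melting temperature shift of at least 10% of the positive control shift, at one fixed dose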
rCAG RNA binder – molecules binding r(CAG) RNA repeats | r(CAG) RNA repeat, TO-PRO-1 dye displacement fluorescence | inhibition, % at 3 µM | hit rate 1.3% among 370,000 | AID 651821;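 active = inhibition above the plate cutoff, the mean of all test compounds on that plate plus 3 SD, cut at about 35% in these data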;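 also: 0% = DMSO alone and 100% = 100 µM mitoxantrone as full dye displacement; higher means more dye released from RNA so lower well fluorescence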
MPTP inh – inhibitors of mitochondrial permeability transition pore. isolated mouse mitochondria, Ca2+ swelling absorbance, 30 min. inhibition, % at 10 µM. hit rate 1.4% among 360,000. AID 602449;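 active = inhibition of 50% or more, scaled per plate between neutral and stimulator controls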;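 also: 0% = DMSO wells given calcium and 100% = 1 mM EGTA wells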
Myeloid diff MLP – myeloid differentiation induction | hit rate 1% among 360,000 | ER-HoxA9 myeloid progenitors, lysozyme-GFP differentiation, flow cytometry | AID 624256 | calls only at 10 µM;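 active = normalized GFP-positive differentiation at or above the plate's own cutoff, the solvent-only control mean plus 3 SD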;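 also: cells exposed to compound for four days before flow analysis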
FAS TE block – FAS thioesterase (human) inhibition; recombinant FAS-TE, OMFH fluorogenic substrate, fluorescence endpoint; inhibition, % at 15 µM; hit rate 0.67% among 360,000; P49327; AID 602261;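 active = compounds whose normalised, plate-corrected inhibition of enzyme fluorescence in the single-dose primary screen is 50% or more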;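 also: 0% = DMSO with enzyme and 100% = substrate without enzyme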
Myeloid diff CP1 – promotes myeloid progenitor differentiation | shares compounds with Myeloid diff MLP | ER-HoxA9 myeloid progenitors, GFP/Mac1 double-positive flow | calls only | hit rate 2% among 2,300 | AID 651706;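 active = share of green or green-and-red cells above 9 and 9% in run 1 or 4 and 3% in run 2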
GFP autofluor – counter-screen for myeloid differentiation promoters: compound fluorescence; hit rate 7.4% among 2,300; shares compounds with Myeloid diff MLP; fluorescence response, % (test concentration not listed); ER-HoxA9 myeloid progenitors, no estrogen, GFP autofluorescence flow cytometry; vehicle wells 0%, positive control 100%;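 active = over 5% cells positive for green fluorescent reporter, or over 2% positive for both it and APC stain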;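 also: range taken on the double positive population between DMSO and positive control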
* marks the source's active call; other numbers are inactive results; i = inactive; ? = inconclusive; . = no result given; + = active, no number; ! = not confirmed by another sample. The list is not random: actives were taken first. Their share in the collection is about 5.7%.

SMILES	GRIN3A LBD mod	rCAG RNA binder	MPTP inh	Myeloid diff MLP	FAS TE block	Myeloid diff CP1	GFP autofluor
Cc1ccc(C)c(N=Nc2nc3ccccc3n2C)c1	-2.5	-0.8	0.1	+	12.5	i	0.0
O=C(Nc1cc(S(=O)(=O)N2CCOCC2)ccc1N1CCCC1)c1ccccc1C(F)(F)F	1.2	4.7	.	.	.	.	.
CC(=O)Nc1ccc(S(=O)(=O)NCCC(=O)Nc2ccc(C)c(Cl)c2)cc1	5.0	5.7	0.1	i	-4.8	.	.
COc1cc(OC)c2c(-c3ccccc3)cc(=O)oc2c1C(CCN1CCCC(C)C1)c1ccc2c(c1)OCO2 (centres undefined)	-3.7	7.0	1.6	i	6.0	i	0.0
Cc1ccc(C(=O)OCCc2c(C)[nH]n(-c3ccccc3)c2=O)cc1	-1.6	-1.9	1.4	i	-4.5	i	0.3
O=C(O)c1cccc(S(=O)(=O)NCC2COc3ccccc3O2)c1 (centres undefined)	-1.0	3.5	-0.5	i	-4.8	i	1.1
COc1ccc(-c2ccc([C@H]3[C@@H]4C=CCC[C@@]4(C)C(=O)N3Cc3ccccc3)c(F)c2)cc1	2.1	3.3	0.3	i	31.5	i	0.0
COc1ccc(NC(=O)N(C)C[C@@H]2OCCCC[C@@H](C)Oc3ccc(NS(C)(=O)=O)cc3C(=O)N([C@H](C)CO)C[C@@H]2C)cc1	.	5.7	.	.	.	.	.
COc1ccc([C@@H]2C[C@H]3[C@@H](CN2S(=O)(=O)c2ccccc2)C(=O)C[C@@H](c2ccccc2)N3S(=O)(=O)c2ccc(C)cc2)cc1	.	13.6	0.4	i	27.3	.	.
COc1ccccc1CN1C(=O)C2CC=CCC2C1=O (centres undefined)	0.5	-3.1	-0.1	i	0.2	i	1.2
COc1ccccc1NC(=S)NC1CCC(CC2CCC(NC(=S)Nc3ccccc3OC)CC2)CC1 (centres undefined)	-18.8	12.7	2.7	+	28.0	i	0.4
COc1ccc(Cn2nnnc2C(c2cccnc2)N2CCN(c3ccc(O)cc3)CC2)cc1 (centres undefined)	2.8	0.3	-0.2	i	-0.7	i	5.0
CCOC(=O)CC(S(=O)(=O)c1ccccc1)S(=O)(=O)c1ccccc1	.	0.2	-0.2	.	-3.8	.	.
O=C(NC1CCCCC1)C(c1ccco1)N(CCc1ccccc1)C(=O)C(F)(F)F (centres undefined)	1.1	-4.1	1.3	i	21.0	i	0.0
CCn1c(SCC(=O)Nc2ccccc2OC)nc2ccccc2c1=O	0.3	0.4	1.7	i	11.8	.	.
CCN(CC)C(=O)C1=C(C)N(Cc2ccccc2)C(=O)C(CC(=O)NCc2ccco2)C1 (centres undefined)	.	-1.1	0.6	i	-8.2	.	.
COc1ccc(Cn2nnnc2CN2CCc3ccccc3C2)cc1	0.6	-4.5	-0.4	i	5.8	.	.
COc1ccc(-c2csc(N3CCN(S(=O)(=O)c4ccc5c(c4)NC(=O)CO5)CC3)n2)cc1	0.6	14.8	2.4	i	26.0	.	.
Cc1ccc(-c2cc(C(=O)N3CCCc4ccccc43)no2)cc1	-1.7	-4.8	1.4	i	19.5	.	.
CCc1ccc(CNCc2ccc(OCC(O)CN(C)Cc3ccccc3)cc2)nc1 (centres undefined)	-1.2	-8.6	24.7	+	-1.9	i	1.1
Cn1ccc2c(N3CCCCCCC3)cc3c(c21)C1CCC3O1 (centres undefined)	.	5.3	-0.7	+	10.8	i	0.0
CC(C=NN=C1C(=O)Nc2ccccc21)=Cc1ccccc1	.	7.9	.	.	.	.	.
C[C@@H]1CN([C@@H](C)CO)S(=O)(=O)c2ccc(Br)cc2O[C@H]1CN(C)C(=O)CN(C)C	.	0.0	-1.4	+	-6.4	i	0.0
CC(C)c1ccc(NC(=O)c2cc(S(=O)(=O)N3CCCC3)c[nH]2)cc1	-11.2	5.4	1.5	i	4.2	.	.
CCCOC(=O)c1ccc(Oc2cn[nH]c2-c2ccc(OCC(=O)NN)cc2O)cc1	-7.3	13.9	13.9	i	-162.9	.	.
SMILES	GRIN3A LBD mod	rCAG RNA binder	MPTP inh	Myeloid diff MLP	FAS TE block	Myeloid diff CP1	GFP autofluor
COc1ccc(NC(=O)c2cccc(S(=O)(=O)NCc3ccco3)c2)c(OC)c1	-1.9	-2.0	3.1	i	-2.6	.	.
CC1Nc2ncnc(N3CCc4ccccc4C3)c2N(Cc2ccc(Br)cc2)C1=O (centres undefined)	-10.8	9.3	-0.7	+!	7.1	i	0.0
O=C(NCCCNCc1ccccc1)c1ccccn1	-2.8	-0.8	0.4	+!	-4.5	i	0.3
Cc1ccc(NC(=O)Nc2ccon2)cc1	-1.2	-3.1	-1.1	?	-2.4	.	.
Cc1cccc(N(C(=O)CNC(=O)c2cccs2)C(C(=O)NC2CCCC2)c2cccnc2)c1 (centres undefined)	8.9	-7.7	-0.8	i	-2.3	i	0.4
O=C(C(=O)N1CCC(CNS(=O)(=O)c2cccc(C(F)(F)F)c2)CC1)c1cc2ccccc2o1	.	3.0	.	.	.	.	.
Nc1nc2c(ncn2[C@@H]2O[C@H](C(=O)N[C@H](Cc3ccccc3)C(=O)NCc3ccc4c(c3)OCO4)[C@@H](O)[C@H]2O)c(=O)[nH]1	.	9.5	.	.	.	.	.
O=C(C1CCCN(Cc2ccccc2)C1)N1CCCCC1 (centres undefined)	3.5	0.3	-1.1	i	-7.4	.	.
CC(=O)Nc1ccc(Nc2nnc(-c3ccc(C)c(S(N)(=O)=O)c3)c3ccccc23)cc1	0.5	10.3	-1.0	i	-3.7	.	.
Cc1ccccc1N(CC(=O)N/N=C/c1cc(C)n(-c2ccccc2C)c1C)S(C)(=O)=O	-6.8	2.7	4.1	i	12.1	.	.
CSc1nc(N)nc(SCCS(=O)(=O)c2ccc(Cl)cc2)c1C#N	4.9	8.4	10.6	i	41.7	.	.
COc1ccc(CC(=O)NNC(=O)c2ccc(SCc3cc(F)ccc3F)c([N+](=O)[O-])c2)cc1	-4.4	9.5	-0.2	i	-10.6	i	0.0
CC(=O)c1ccccc1NS(C)(=O)=O	-0.8	2.5	6.5	i	-5.0	.	.
CCNC(=O)Nc1ccc2c(c1)C(=O)N(C)[C@H]1CC[C@@H](CC(=O)NCCN3CCCC3)O[C@@H]1CO2	.	2.6	.	.	.	.	.
O=C(CSC1=NS(=O)(=O)c2cc(Cl)ccc2N1)NCc1ccc(F)cc1	-1.8	25.2	-2.1	i	-3.0	.	.
CCCCNC(=O)Nc1ncn[nH]1	1.1	-0.7	-0.8	i	-1.5	.	.
COc1ccc(Cc2n[nH]c(=O)c3ccccc23)cc1OC	1.9	2.4	-0.1	i	0.4	i	0.0
O=C(/C=C/c1ccc(F)cc1)NC(=S)Nc1ccccc1C(=O)NC1CCCCC1	0.5	-0.3	0.7	i	1.0	.	.
Cc1nc2ccc(NC(=O)c3c(Cl)cccc3Cl)cc2c(=O)[nH]1	.	0.0	.	.	.	.	.
CCn1c(CN2CCN(Cc3ccc(C)cc3)C(CCO)C2)nc2ccccc21 (centres undefined)	-0.2	-9.6	0.6	i	-1.2	.	.
CN1/C(=C/c2cccc[n+]2CCO)Sc2ccccc21	-5.2	-4.5	-0.5	i	-6.3	.	.
